Measurements from PubChem BioAssay AID1159580 (chemical genetic matrix, 2015).
Several values for one entry are separate records, joined by “and”; a condition that tells them apart may be missing. Equal entries are not always repeated. The whole screen tested about 5,500 compounds, of which about 2,000 (36%) were called active. Not shown: some 18% with an inconclusive outcome. Cut-off read from the data, not from the text of the source: active = normalized growth mostly below about 0.91 (no sharp cut-off); inconclusive = no clear call, values can overlap the other calls; inactive = mostly above about 0.92. The list shows a part of the results.

Assay: chemical genetic growth profiling, strain panel (AID 1159580);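 note: tested at 20 µM; growth read once vehicle control cultures reached saturation at 30 °C; 1 = growth at the plate median or of vehicle wells; lower values mean less growth of the strain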
Conditions: S. cerevisiae deletion strains, growth OD

Measured: normalized growth

CC(C)NC[C@H](O)COc1cccc2ccccc12
inactive: locus YAL021C, strain ccr4, hits give low values 0.985 | locus YAL026C, strain drs2, hits give low values 1 | locus YAL030W, strain snc1, hits give low values 0.986 | locus YBL061C, strain skt5, hits give low values 0.984 | locus YBR009C, strain hhf1, hits give low values 0.98 | locus YBR021W, strain FUR4, hits give low values 0.997 | locus YBR023C, strain chs3, hits give low values 0.99 | locus YBR171W, strain sec66, hits give low values 0.989 | locus YBR229C, strain ROT2, hits give low values 1.01 | locus YBR231C, strain swc5, hits give low values 0.989 | locus YBR279W, strain paf1, hits give low values 0.99 | locus YCL011C, strain gbp2, hits give low values 0.993 | locus YCL016C, strain dcc1, hits give low values 0.991 | locus YCL029C, strain bik1, hits give low values 1.02 | locus YCL061C, strain MRC1, hits give low values 0.994 | locus YCL069W, strain vba3, hits give low values 0.993 | locus YCR088W, strain abp1, hits give low values 0.991 | locus YDL005C, strain med2, hits give low values 0.981 | locus YDL035C, strain GPR1, hits give low values 0.993 | locus YDL040C, strain nat1, hits give low values 0.992 | locus YDL074C, strain BRE1, hits give low values 1.02 | locus YDL101C, strain DUN1, hits give low values 1.01 | locus YDL134C, strain PPH21, hits give low values 0.979 | locus YDL185W, strain tfp1, hits give low values 1.03 | locus YDL192W, strain arf1, hits give low values 1.02 | locus YDR001C, strain nth1, hits give low values 0.991 | locus YDR069C, strain doa4, hits give low values 1 | locus YDR101C, strain arx1, hits give low values 1 | locus YDR137W, strain rgp1, hits give low values 1 | locus YDR159W, strain sac3, hits give low values 0.976 | locus YDR162C, strain NBP2, hits give low values 1 | locus YDR195W, strain ref2 0.962 | locus YDR297W, strain sur2, hits give low values 1.01 | locus YDR318W, strain mcm21, hits give low values 1.02 | locus YDR334W, strain swr1, hits give low values 0.999 | locus YDR335W, strain msn5, hits give low values 0.991 | locus YDR388W, hits give low values 1.02 | locus YDR392W, strain spt3, hits give low values 0.943 | locus YDR502C, strain sam2, hits give low values 1 | locus YEL003W, strain gim4, hits give low values 1 | locus YEL037C, strain rad23, hits give low values 1.02 | locus YEL061C, strain CIN8 (second series), hits give low values 0.993 | locus YEL061C, strain CIN8, hits give low values 1.01 | locus YER015W, strain faa2, hits give low values 0.969 | locus YER016W, strain bim1, hits give low values 0.986 | locus YER110C, hits give low values 1.02 | locus YER111C, strain swi4, hits give low values 0.986 | locus YER155C, strain BEM2 (second series), hits give low values 0.98 | locus YER155C, strain BEM2, hits give low values 1.01 | locus YER167W, strain BCK2, hits give low values 1 | locus YFR010W, strain ubp6, hits give low values 1.01 | locus YGL078C, strain dbp3, hits give low values 1.01 | locus YGL086W, strain mad1, hits give low values 0.994 | locus YGL167C, strain pmr1, hits give low values 0.982 | locus YGL173C, strain kem1, hits give low values 0.993 | locus YGL227W, strain vid30, hits give low values 0.992 | locus YGL240W, strain doc1, hits give low values 0.977 | locus YGL248W, strain PDE1, hits give low values 1.01 | locus YGL253W, strain hxk2, hits give low values 1 | locus YGR078C, strain PAC10, hits give low values 1.01 | locus YGR135W, strain pre9, hits give low values 1.02 | locus YGR252W, strain gcn5, hits give low values 0.992 | locus YHR013C, strain ard1, hits give low values 0.953 | locus YHR027C, strain rpn1, hits give low values 0.988 | locus YHR030C, strain SLT2, hits give low values 1.01 and 1.06 | locus YHR079C, strain IRE1 (second series), hits give low values 1.02 | locus YHR079C, strain IRE1, hits give low values 1.08 | locus YHR094C, strain hxt1, hits give low values 1.02 | locus YHR129C, strain ARP1, hits give low values 1.01 | locus YHR142W, strain chs7, hits give low values 1.01 | locus YHR200W, strain rpn10, hits give low values 1.02 | locus YIL066C, strain RNR3, hits give low values 1.01 | locus YIL073C, strain SPO22, hits give low values 1.04 | locus YIL125W, strain kgd1, hits give low values 1.02 | locus YIR030C, strain dcg1, hits give low values 1.03 | locus YJL092W, strain hpr5, hits give low values 0.993 | locus YJL095W, strain BCK1 (second series), hits give low values 0.987 | locus YJL095W, strain BCK1, hits give low values 1.01 and 1.02 | locus YJL115W, strain asf1, hits give low values 0.987 | locus YJL129C, strain trk1, hits give low values 1.01 | locus YJL134W, strain LCB3, hits give low values 1.01 | locus YJL154C, strain vps35, hits give low values 0.992 | locus YJL164C, strain tpk1, hits give low values 0.989 | locus YJL166W, strain qcr8, hits give low values 0.983 | locus YJL168C, strain set2, hits give low values 1.02 | locus YJL187C, strain SWE1 (second series), hits give low values 1.01 | locus YJL187C, strain SWE1, hits give low values 0.984 | locus YJR043C, strain POL32, hits give low values 1.01
